Assay [1] can be described thus: qHTS assay to identify small molecule antagonists of the retinoid acid receptor (RAR) signaling pathway - cell viability counter screen (AID 1159551). Also: nearly all actives have a fitted effect of over 35% in size. Also: potency is read from the fitted curve at half-maximal effect. The gist of the method:
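Cells (C3RL4) are plated, incubated overnight, dosed with compound in DMSO, then given retinol at 1 uM final. After 6 h at 37 C, CellTiter-Glo is added and luminescence read following 30 min at room temperature.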
Background: Quantitative high-throughput screening tests each substance at several concentrations.

A short description of assay [2]: qHTS assay to identify small molecule antagonists of the retinoic acid receptor (RAR) signaling pathway (AID 1159552; also: nearly all actives have a fitted effect of over 50% in size; also: potency is read from the fitted curve at half-maximal effect). The gist of the method:
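Quantitative HTS in C3RL4 RARE-luciferase reporter cells. Compounds were added with 1 uM (final) retinol; luminescence was read after 6 hr.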

Assay [3] in a line: qHTS assay to identify small molecule agonists of the retinoic acid receptor (RAR) signaling pathway (AID 1159553). Also: potency is read from the fitted curve at half-maximal effect. The procedure, abridged:
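Seed C3RL4 reporter cells at 1,000 per well and incubate overnight at 37 C. Add compounds in DMSO, incubate 6 hr. Add luciferase reagent, wait 30 min at room temperature, read luminescence.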

A short description of assay [4]: qHTS assay to identify small molecule antagonists of the estrogen related receptor (ERR) signaling pathway from Tox21 library - cell viability counter screen (AID 1224834). Also: nearly all actives have a fitted effect of over 30% in size. Also: potency is read from the fitted curve at half-maximal effect. The gist of the method: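 ERR cells, 2,000/well; 6 h settle at 37 C/5% CO2; pin-tool compound transfer in DMSO; 17.5 h at 37 C; CellTiter-Fluor, 30 min; fluorescence intensity.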
A short description of assay [5]: qHTS assay to identify small molecule agonists of the constitutive androstane receptor (CAR) signaling pathway - cell viability counter screen (AID 1224836). Also: nearly all actives have a fitted effect of over 45% in size. Also: potency is read from the fitted curve at half-maximal effect. The gist of the method: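 Counter screen multiplexed with the CAR reporter readout: HepG2 cells co-transfected with hCAR and the CYP2B6-2.2kb construct receive a 15-concentration compound series and 0.75 uM PK11195 (final), then CellTiter-Fluor fluorescence is read after 23 h.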

For assay [6], the target named is Nuclear receptor subfamily 1 group I member 3 (Homo sapiens) (UniProt Q14994). Put plainly: qHTS assay to identify small molecule agonists of the constitutive androstane receptor (CAR) signaling pathway (AID 1224839). Also: nearly all actives have a fitted effect of over 15% in size. Also: potency is read from the fitted curve at half-maximal effect. The gist of the method: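 A 15-concentration quantitative screen uses HepG2 cells co-transfected stably with human CAR and CYP2B6-2.2kb reporter. Treatment lasts 24 h with 0.75 uM PK11195 final present; ONE-Glo luminescence is the signal.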
Nuclear receptor subfamily 1 group I member 3 (Homo sapiens), sequence (Q14994 whole entry, looked up): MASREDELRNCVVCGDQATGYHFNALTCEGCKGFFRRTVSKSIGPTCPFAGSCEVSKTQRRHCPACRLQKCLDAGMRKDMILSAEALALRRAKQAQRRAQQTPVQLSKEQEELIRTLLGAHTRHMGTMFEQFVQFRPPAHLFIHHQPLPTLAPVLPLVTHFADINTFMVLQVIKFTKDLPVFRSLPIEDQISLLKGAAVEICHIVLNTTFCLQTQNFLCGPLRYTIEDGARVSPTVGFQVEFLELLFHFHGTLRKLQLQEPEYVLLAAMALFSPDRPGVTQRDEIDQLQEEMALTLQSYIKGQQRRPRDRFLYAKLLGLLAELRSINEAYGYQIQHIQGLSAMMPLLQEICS

Assay [7] can be described thus: qHTS assay to identify small molecule antagonists of the estrogen related receptor signaling pathway with the pleiotropic PPARgamma coactivator (PGC) from Tox21 10K library - cell viability counter screen (AID 1224840; active = well fitted cell-killing curve with a large enough effect in the repeat runs, not every such curve was filed as active; also: nearly all actives have a fitted effect of over 40% in size; also: potency is read from the fitted curve at half-maximal effect). The gist of the method:
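Multiplexed viability counter screen in the PGC/ERR cell line: cells treated with DMSO-dissolved compounds for 17.5 hours at 37 C, then viability measured as CellTiter-Fluor fluorescence.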

Assay [8] deals with Thyrotropin receptor (Homo sapiens) (UniProt P16473). In words: qHTS assay to identify small molecule agonists of the thyroid stimulating hormone receptor (TSHR) signaling pathway (AID 1224843; calls by dose curve; also: nearly all actives have a fitted effect of over 45% in size). The gist of the method:
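A cell-based cAMP HTRF format was run in TSHR-transfected HEK293 cells, 800 per well. Treatment: 30 min, room temperature. Detection: 1 h with labelled cAMP and anti-cAMP cryptate. Concentration-response over 15 points, three replicates.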

Assay [9] can be described thus: qHTS assay to identify small molecule agonists of the RXR signaling pathway - cell viability counter screen (AID 1159529). Also: series mostly up to about 77 µM; nearly all actives have a fitted effect of over 50% in size. The procedure, abridged:
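Cell viability is measured by CellTiter-Glo luminescence, 30 min at room temperature, in wells already read for beta-lactamase. Engineered HEK 293T cells (RXR-alpha-UAS-bla) are dosed 16 hr at 37 C. Tetraoctyl ammonium bromide serves as positive control.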

For assay [10], the target named is Luciferin 4-monooxygenase (Photinus pyralis) (UniProt P08659). Put plainly: qHTS assay to identify small molecule inhibitors of firefly luciferase (AID 1224835). Also: nearly all actives have a fitted effect of over 25% in size. Also: potency is read from the fitted curve at half-maximal effect. The procedure, abridged:
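Inhibition of purified Photinus luciferase is measured by luminescence. Substrate levels (D-luciferin, ATP) sit at their KM values. Each compound is tested in a concentration series.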

A short description of assay [11]: qHTS assay to identify small molecule antagonists of the constitutive androstane receptor (CAR) signaling pathway - cell viability counter screen (AID 1224837). Also: nearly all actives have a fitted effect of over 45% in size. Also: potency is read from the fitted curve at half-maximal effect. The gist of the method: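 Viability was measured with CellTiter-Fluor in a HepG2 line carrying stably transfected hCAR and a CYP2B6-2.2kb construct. Cells were exposed for 23 hr at 37 C to 15 compound concentrations with 50 nM CITCO as agonist.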

Assay [12] deals with Nuclear receptor subfamily 1 group I member 3 (Homo sapiens) (UniProt Q14994). In words: qHTS assay to identify small molecule antagonists of the constitutive androstane receptor (CAR) signaling pathway (AID 1224838).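 Also: HepG2 cells stably expressing hCAR with CYP2B6 luciferase reporter stimulated by CITCO; nearly all actives have a fitted effect of over 40% in size.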 Also: potency is read from the fitted curve at half-maximal effect. The procedure, abridged:
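Antagonist mode used CITCO at a final 50 nM to activate CAR in human hepatoma HepG2 cells carrying stable hCAR and a 2.2 kb CYP2B6 promoter-luciferase construct. Compounds were tested at 15 concentrations over 24 h, with luminescence as the end point.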

Assay [13] in a line: qHTS assay to identify small molecule antagonists of the estrogen related receptor signaling pathway with the pleiotropic PPARgamma coactivator (PGC) from Tox21 10K library (AID 1224841; call rule not given here; also: actives are mostly falling curves and most rising ones were filed inactive; nearly all actives have a fitted effect of over 50% in size; also: potency is read from the fitted curve at half-maximal effect). The gist of the method: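 Steps: plate 2,000 PGC/ERR cells per well; incubate 6 h at 37 C with 5% CO2; transfer compounds from DMSO stocks by pin tool; incubate 18 h at 37 C; add One-Glo; measure luminescence 30 min later.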

Assay [14] is described as follows: qHTS assay to identify small molecule agonists of the estrogen related receptor signaling pathway with the pleiotropic PPARgamma coactivator (PGC) from Tox21 10K library (AID 1224842). Also: nearly all actives have a fitted effect of over 15% in size. The procedure, abridged:
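Luminescence from One-Glo (30 min, room temperature) measured after PGC/ERR cells had 18 h at 37 C with pinned compound (23 nL in DMSO). Cells had been seeded at 2,000 per well and pre-incubated 6 h.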

A short description of assay [15]: qHTS assay to identify small molecule antagonists of the estrogen related receptor (ERR) signaling pathway - cell viability counter screen (AID 1224818). Also: series mostly up to about 46 µM. The procedure, abridged:
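ERR cells, 2,000/well; 6 h settle at 37 C/5% CO2; compound pin transfer (DMSO); 17.5 h at 37 C; CellTiter-Fluor, 30 min, fluorescence read.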

A short description of assay [16]: qHTS assay to identify small molecule antagonists of the estrogen related receptor signaling pathway with the pleiotropic PPARgamma coactivator (PGC) cell viability counter screen (AID 1224822;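 also: series mostly up to about 46 µM; viability read after 17.5 h compound exposure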). The procedure, abridged: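 Multiplexed viability counter screen run in PGC/ERR cells treated with compounds for 17.5 h at 37 C; live-cell protease signal measured by CellTiter-Fluor fluorescence.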

The record followed here is PubChem BioAssay (Tox21).

“And” between values parts separate entries of the source, which are not always exact repeats. Identical values can stand only once. Results filed as inconclusive are left out. Unmarked numbers belong to inactive results. The source made the active and inactive calls. Unless noted, calls follow the shape of the dose curve; as a rule, active = well fitted curve in the direction sought with a large enough effect in the repeat runs; inconclusive = weak or mixed curves; inactive = no such curve, though single readings can be large; an effect the other way counts as inactive or inconclusive.

Thyrotropin receptor (Homo sapiens), sequence (P16473 whole entry, looked up): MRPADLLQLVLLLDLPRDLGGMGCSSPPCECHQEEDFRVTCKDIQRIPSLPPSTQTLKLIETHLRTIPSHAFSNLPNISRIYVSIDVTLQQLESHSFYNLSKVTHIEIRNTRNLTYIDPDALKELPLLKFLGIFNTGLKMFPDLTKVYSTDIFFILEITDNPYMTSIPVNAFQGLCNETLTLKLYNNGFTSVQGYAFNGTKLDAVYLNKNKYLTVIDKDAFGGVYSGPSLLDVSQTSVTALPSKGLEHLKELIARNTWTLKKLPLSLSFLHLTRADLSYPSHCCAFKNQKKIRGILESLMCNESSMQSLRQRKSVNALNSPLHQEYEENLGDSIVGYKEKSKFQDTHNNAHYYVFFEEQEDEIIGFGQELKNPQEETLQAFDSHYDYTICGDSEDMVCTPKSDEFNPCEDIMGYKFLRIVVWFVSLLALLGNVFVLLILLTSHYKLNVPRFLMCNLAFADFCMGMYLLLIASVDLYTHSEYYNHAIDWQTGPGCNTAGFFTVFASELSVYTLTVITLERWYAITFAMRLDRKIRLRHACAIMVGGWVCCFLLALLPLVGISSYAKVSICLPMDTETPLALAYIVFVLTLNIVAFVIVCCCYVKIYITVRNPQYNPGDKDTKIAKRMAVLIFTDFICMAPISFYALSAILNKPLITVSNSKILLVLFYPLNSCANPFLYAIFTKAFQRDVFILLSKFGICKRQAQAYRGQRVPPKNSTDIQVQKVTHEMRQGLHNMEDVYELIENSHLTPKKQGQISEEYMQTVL
Luciferin 4-monooxygenase (Photinus pyralis), sequence (P08659 whole entry, looked up): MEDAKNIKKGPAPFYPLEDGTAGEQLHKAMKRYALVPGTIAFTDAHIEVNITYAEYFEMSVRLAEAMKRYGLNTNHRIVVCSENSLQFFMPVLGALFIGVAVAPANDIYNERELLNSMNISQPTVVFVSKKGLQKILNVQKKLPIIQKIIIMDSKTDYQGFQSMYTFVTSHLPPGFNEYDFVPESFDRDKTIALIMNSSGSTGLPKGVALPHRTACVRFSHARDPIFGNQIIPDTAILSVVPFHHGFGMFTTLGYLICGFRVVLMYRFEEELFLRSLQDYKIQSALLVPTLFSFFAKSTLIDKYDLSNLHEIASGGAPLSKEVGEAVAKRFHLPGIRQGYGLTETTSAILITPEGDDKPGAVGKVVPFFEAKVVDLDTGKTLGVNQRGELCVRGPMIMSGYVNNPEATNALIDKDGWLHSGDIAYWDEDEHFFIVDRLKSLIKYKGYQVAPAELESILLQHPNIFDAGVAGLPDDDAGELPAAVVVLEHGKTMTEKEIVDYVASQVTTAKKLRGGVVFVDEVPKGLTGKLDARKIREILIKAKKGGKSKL

Turning to `Cc1oc(-c2ccccc2)nc1CCOc1cccc2c1ccn2CCC(=O)O`, the Potency entry in [1], in assay [2], in [3], in [5], in assay [6] and in assay [7] was “inactive” throughout. Moreover, the Potency entry in assay [8] is “inactive”. Further, the Potency in assay [4] was 30.6 µM (active).

For `CCCCC(CC)CN1C(=O)C2C3C=CC(C3)C2C1=O` (stereo not given), the Potency result in assay [9], in assay [10], in assay [5], in assay [11], in assay [12] and in assay [7] was “inactive” in each case. The Potency result in [13] and in [14] was “inactive” each time. The Potency in assay [6] is 30.6 µM (active).

As for `CC(=O)c1ccc2c(c1)N(CCCN(C)C)c1ccccc1S2`, the Potency result in [1], in [3], in assay [10], in assay [11], in assay [12] and in [6] was “inactive” each time. Besides, the Potency entry in assay [7] and in assay [8] was “inactive” in each case. Besides, the molecule was classed as inactive in [15] and in assay [16].

For `CCCCc1nc2cccnc2n1Cc1ccc(-c2ccccc2-c2nnn[nH]2)cc1`, the Potency entry in [9], in [5], in assay [6], in assay [7] and in [8] was “inactive” throughout.

In the case of `O=C(OCCCCCCOC(=O)c1ccccc1)c1ccccc1`, the Potency entry in assay [1], in [2], in [4], in assay [10], in assay [5] and in [11] was “inactive” in each case. The Potency entry in assay [12], in assay [6], in assay [7], in assay [13] and in [14] was “inactive” in each case.

As for `CCN(CC)c1ccc(C(=C2C=CC(=[N+](CC)CC)C=C2)c2cc(S(=O)(=O)O)ccc2S(=O)(=O)[O-])cc1`, the Potency in assay [1] was 15 µM (active); in assay [2], 11.9 µM (active); in assay [4], 29.8 µM (active); in [10] it was 12.3 µM (active); in [12] it was 11.9 µM (active); in [13] it was 11.9 µM (active). Besides, the Potency result in assay [6] and in assay [14] was “inactive” each time.

As for `C=CC(=O)OCCOCCOCCOCCOC(=O)C=C`, the Potency in assay [2] was 48.8 µM (active) and 42.9 µM (active); in assay [3], 19.4 µM (active) and 17.1 µM (active); in assay [4], 30.8 µM (active) and 24.1 µM (active); in assay [5], 54.8 µM (active) and 60.6 µM (active); in [11] it was 48.8 µM (active) and 54 µM (active); in [12], 61.4 µM (active). Moreover, the Potency in assay [7] was 27.4 µM (active) and 27.1 µM (active). The Potency entry in assay [10] and in assay [8] was “inactive” in each case.

Consider `CCN(CC)CCOC(=O)C(c1ccccc1)C1CCCCC1` (stereo not given), for which the Potency entry in [3], in [10], in [5], in [11], in assay [12] and in [6] was “inactive” throughout. Moreover, the Potency in assay [4] is 29.8 µM (active).

On to `COC(=O)C1=C(C)NC(COC(N)=O)=C(C(=O)OC(C)C)C1c1cccc(Cl)c1Cl` (stereo not given), for which the Potency entry in assay [10], in assay [5], in assay [11], in assay [6], in assay [14] and in [8] was “inactive” throughout.

As for `CC1=CCCC(C)(C)C12CCC(C)O2` (stereo not given), the Potency result in [1], in assay [10], in assay [5], in assay [11] and in [7] was “inactive” each time.

Take `O=C(Nc1ccccc1)c1ccccc1O`: the Potency result in assay [2], in assay [5], in [11] and in assay [14] was “inactive” each time. Also, the Potency in assay [3] was 8.63 µM (active); in assay [10], 15.9 µM (active); in [6] it was 27.3 µM (active).

Consider `CCC(CC)Nc1ccc(C)c(C)c1`, for which the Potency result in [1], in assay [4], in assay [11], in assay [6] and in [7] was “inactive” throughout.

`CCCCNc1ccc(C(=O)OCCOCCOCCOCCOCCOCCOCCOCCOCCOC)cc1`: the Potency result in [1], in [4], in assay [10], in assay [5], in assay [11] and in assay [12] was “inactive” throughout. Moreover, the Potency entry in assay [7], in assay [13] and in [8] was “inactive” each time.

Regarding `CCCCCCCCCc1ccc(OCCOCCO)cc1`, the Potency entry in [10], in assay [12] and in assay [6] was “inactive” each time. Moreover, the Potency in [5] is 6.44 µM (active); in assay [11], 5.74 µM (active); in [7] it was 10.2 µM (active).
